The text below walks through data of ChEMBL document CHEMBL1961873, “Compounds: GSK PKIS; Assays: Nanosyn kinase panel” (2012).

For assay [1], the target named is RAC-alpha serine/threonine-protein kinase (Homo sapiens) (UniProt P31749). To be noted: at 0.1 µM.
The target is the same in assay [2]. Conditions: at 1 µM.
Assay [3] has as its target RAC-beta serine/threonine-protein kinase (Homo sapiens) (UniProt P31751). To be noted: at 0.1 µM.
Assay [4] has the same target. Conditions: at 1 µM.
The target in assay [5] is RAC-gamma serine/threonine-protein kinase (Homo sapiens) (UniProt Q9Y243). Conditions: at 0.1 µM.
Assay [6] has the same target. Conditions: at 1 µM.
For assay [7], the target named is G protein-coupled receptor kinase 6 (Homo sapiens) (UniProt P43250). To be noted: at 0.1 µM.
Assay [8] shares this target. To be noted: at 1 µM.
Assay [9] concerns the target T1, Rhodopsin kinase GRK7 (Homo sapiens) (UniProt Q8WTQ7).
T1 sequence (whole entry): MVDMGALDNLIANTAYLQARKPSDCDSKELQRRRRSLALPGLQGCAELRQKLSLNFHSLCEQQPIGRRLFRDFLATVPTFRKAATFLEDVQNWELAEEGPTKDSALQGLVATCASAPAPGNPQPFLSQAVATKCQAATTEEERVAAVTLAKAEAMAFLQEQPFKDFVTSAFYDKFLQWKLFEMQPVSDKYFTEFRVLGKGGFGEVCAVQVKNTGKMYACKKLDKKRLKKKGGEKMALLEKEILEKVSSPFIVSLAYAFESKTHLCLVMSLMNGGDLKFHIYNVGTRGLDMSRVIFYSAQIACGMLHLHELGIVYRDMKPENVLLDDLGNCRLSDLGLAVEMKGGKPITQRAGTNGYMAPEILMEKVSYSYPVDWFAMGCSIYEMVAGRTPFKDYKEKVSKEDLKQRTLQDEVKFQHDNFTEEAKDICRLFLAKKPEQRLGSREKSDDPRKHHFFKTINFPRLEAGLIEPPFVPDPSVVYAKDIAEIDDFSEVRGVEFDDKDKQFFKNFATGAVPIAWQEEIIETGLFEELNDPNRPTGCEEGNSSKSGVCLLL
Conditions: at 0.1 µM.

Assay [10] has as its target T1, Rhodopsin kinase GRK7 (Homo sapiens). Conditions: at 1 µM.

Molecules are shown by their SMILES.

RAC-alpha serine/threonine-protein kinase (Homo sapiens), sequence (P31749 whole entry): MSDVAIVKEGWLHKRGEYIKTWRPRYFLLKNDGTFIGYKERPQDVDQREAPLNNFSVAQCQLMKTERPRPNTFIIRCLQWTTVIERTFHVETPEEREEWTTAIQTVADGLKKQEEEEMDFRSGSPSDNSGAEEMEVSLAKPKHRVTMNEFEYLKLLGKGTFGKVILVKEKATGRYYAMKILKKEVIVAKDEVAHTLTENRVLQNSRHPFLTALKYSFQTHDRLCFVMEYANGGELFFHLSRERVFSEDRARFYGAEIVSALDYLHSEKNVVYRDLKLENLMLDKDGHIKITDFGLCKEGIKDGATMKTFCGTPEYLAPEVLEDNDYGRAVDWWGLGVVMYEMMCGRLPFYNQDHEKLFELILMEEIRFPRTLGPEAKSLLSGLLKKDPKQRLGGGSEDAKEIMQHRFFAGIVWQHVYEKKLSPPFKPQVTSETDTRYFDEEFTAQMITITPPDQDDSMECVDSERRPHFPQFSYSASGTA
G protein-coupled receptor kinase 6 (Homo sapiens), sequence (P43250 whole entry, looked up): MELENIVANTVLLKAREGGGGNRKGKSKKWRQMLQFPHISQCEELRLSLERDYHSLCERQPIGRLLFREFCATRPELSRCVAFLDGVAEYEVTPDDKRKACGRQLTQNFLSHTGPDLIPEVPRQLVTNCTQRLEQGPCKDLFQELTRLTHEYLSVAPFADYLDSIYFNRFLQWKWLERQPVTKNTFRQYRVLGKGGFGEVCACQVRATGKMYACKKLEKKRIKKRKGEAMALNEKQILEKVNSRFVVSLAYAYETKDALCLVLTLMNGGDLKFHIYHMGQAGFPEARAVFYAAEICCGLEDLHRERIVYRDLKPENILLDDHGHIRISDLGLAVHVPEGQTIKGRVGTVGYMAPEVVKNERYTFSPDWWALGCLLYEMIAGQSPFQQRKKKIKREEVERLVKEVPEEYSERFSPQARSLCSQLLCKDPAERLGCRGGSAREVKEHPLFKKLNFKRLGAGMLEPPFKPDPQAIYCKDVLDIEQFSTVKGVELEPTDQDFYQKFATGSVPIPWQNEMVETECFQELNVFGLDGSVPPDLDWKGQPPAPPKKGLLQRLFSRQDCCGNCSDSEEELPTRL
RAC-beta serine/threonine-protein kinase (Homo sapiens), sequence (P31751 whole entry): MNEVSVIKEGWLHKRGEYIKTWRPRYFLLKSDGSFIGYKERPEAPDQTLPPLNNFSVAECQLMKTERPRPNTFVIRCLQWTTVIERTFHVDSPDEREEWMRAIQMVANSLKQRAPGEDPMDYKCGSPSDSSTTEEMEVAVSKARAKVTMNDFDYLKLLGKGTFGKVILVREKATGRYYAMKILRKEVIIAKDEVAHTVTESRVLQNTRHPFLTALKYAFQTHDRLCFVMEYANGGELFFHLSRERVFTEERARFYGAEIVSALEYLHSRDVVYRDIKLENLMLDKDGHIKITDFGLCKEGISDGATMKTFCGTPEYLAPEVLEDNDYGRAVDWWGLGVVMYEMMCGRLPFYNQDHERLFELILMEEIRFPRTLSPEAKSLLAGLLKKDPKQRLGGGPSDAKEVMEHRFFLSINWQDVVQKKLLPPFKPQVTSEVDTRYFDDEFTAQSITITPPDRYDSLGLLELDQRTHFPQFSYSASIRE
RAC-gamma serine/threonine-protein kinase (Homo sapiens), sequence (Q9Y243 whole entry): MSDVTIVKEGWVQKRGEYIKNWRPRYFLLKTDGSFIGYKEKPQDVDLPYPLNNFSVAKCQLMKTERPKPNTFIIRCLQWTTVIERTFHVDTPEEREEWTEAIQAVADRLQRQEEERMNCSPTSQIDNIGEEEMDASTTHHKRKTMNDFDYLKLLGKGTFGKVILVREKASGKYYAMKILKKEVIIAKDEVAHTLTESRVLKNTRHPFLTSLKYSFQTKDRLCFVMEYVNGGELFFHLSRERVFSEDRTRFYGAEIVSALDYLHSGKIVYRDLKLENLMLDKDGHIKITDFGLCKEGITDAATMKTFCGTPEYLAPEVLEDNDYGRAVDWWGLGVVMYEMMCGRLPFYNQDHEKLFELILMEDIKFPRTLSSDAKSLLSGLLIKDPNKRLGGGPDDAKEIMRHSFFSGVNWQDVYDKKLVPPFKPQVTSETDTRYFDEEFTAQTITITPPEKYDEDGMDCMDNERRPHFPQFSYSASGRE

For orientation: inhibition means the relative decrease from the control value, in per cent. In the case of `COc1cc(Nc2nccc(Nc3ccc4c(C)n[nH]c4c3)n2)cc(OC)c1OC`, the inhibition in assay [1] is 0.02%; in assay [2], 1.09%; in assay [3], 0.52%; in [4], 1.19%; in assay [5], 0.72%; in assay [6], 1.18%. The inhibition is -0.47% in assay [7], -4.13% in assay [8], 1.14% in assay [9] and -1.95% in assay [10].

With `CCCN(CCS(C)(=O)=O)Cc1ccc(-c2ccc3ncnc(Nc4ccc(OCc5cccc(F)c5)c(Cl)c4)c3c2)o1`, the inhibition in [1] is 0.19%; in assay [2] it was 0.93%; in [3], 1.03%; in assay [4], 0.88%; in assay [5] it was 0.64%; in assay [6], 0.93%. Also, the inhibition in [7] is 5.12%; in assay [8] it was 1.91%; in [9] it was -0.29%; in assay [10] it was 0.79%.

`Cc1cccc2c1NC(=O)/C2=N\Nc1ccc(S(N)(=O)=O)cc1`: the inhibition was 1.04% in assay [1]; 1.19% in assay [2]; 2.18% in assay [3]; 1.39% in assay [4]; 1.07% in assay [5]; 1.15% in assay [6]. Further, the inhibition was 2.1% in assay [7], 3.62% in [8], 1.49% in assay [9] and -6.16% in assay [10].

On to `CNC(=O)c1cccc(C#Cc2cncnc2Nc2ccc(OCc3cccc(F)c3)c(Cl)c2)c1`, for which the inhibition in assay [1] was 0.17%; in [2], -0.5%; in assay [3], 0%; in assay [4], 0.98%; in assay [5] it was 0.81%; in assay [6] it was -1.1%. Also, the inhibition is 0.71% in [7], 3.57% in [8], 1.29% in assay [9] and -1.25% in [10].

For `COC(=O)c1sc(-n2cnc3cc(OC)c(OC)cc32)cc1OCc1ccccc1C(F)(F)F`, the inhibition in assay [1] is 0.87%; in [2] it was 0.62%; in assay [3] it was 2.35%; in assay [4], 1.5%; in assay [5], -0.55%; in assay [6], 1.41%. Also, the inhibition was -0.86% in assay [7], 1.16% in [8], 2.73% in assay [9] and 7.64% in [10].

Consider `COc1cc2c(cc1Nc1nc(Nc3ccsc3C(N)=O)c3cc[nH]c3n1)N(C(=O)CN(C)C)CCC2(C)C`, for which the inhibition in assay [1] came out at 1.26%; in [2] it was 0.48%; in assay [3] it was 2.13%; in assay [4], 2.14%; in assay [5], 0.83%; in assay [6], 2.54%. For the same compound, the inhibition in [7] was 49.5%; in [8] it was 87.2%; in assay [9] it was 34.2%; in assay [10], 63.2%.

With `CCNC(=O)O[C@H]1CN[C@H](C#Cc2cc3ncnc(Nc4ccc(OCc5cccc(F)c5)c(Cl)c4)c3s2)C1`, the inhibition amounted to 1.21% in assay [1]; 0.9% in [2]; 3.39% in assay [3]; 2.59% in [4]; 1.29% in assay [5]; 1.95% in assay [6]. For the same compound, the inhibition was 2.11% in assay [7], 4.14% in [8], 2.34% in assay [9] and 2.31% in [10].

With `N#Cc1c(NC(=O)CN2CCOCC2)sc2c1CCCC2`, the inhibition is 1.2% in assay [1]; 1.08% in [2]; 1.56% in assay [3]; 1% in assay [4]; 1.61% in [5]; 2.91% in assay [6]. Also, the inhibition in assay [7] is 2.71%; in assay [8] it was 4.14%; in [9], 3.28%; in [10], 4.91%.

In the case of `c1ccc(COc2ccc(Nc3ncnc4ccc(-c5ccco5)cc34)cc2)cc1`, the inhibition was 0.02% in assay [1]; 0.01% in [2]; -0.87% in assay [3]; 0.43% in assay [4]; 0.39% in assay [5]; 2.23% in [6]. In addition, the inhibition was -0.04% in assay [7], 4.75% in [8], 5.57% in assay [9] and 5.11% in assay [10].

Regarding `CCCN1CCC(c2ccc(Nc3nc(Nc4cc(F)ccc4C(N)=O)c4cc[nH]c4n3)c(OC)c2)CC1`, the inhibition in assay [1] was -0.31%; in assay [2], 0.33%; in [3], 2.13%; in [4], 1.62%; in [5], 1.85%; in assay [6], 2.68%. Also, the inhibition in assay [7] was 16.3%; in assay [8] it was 58.8%; in [9], 11.6%; in assay [10], 45%.

For `Clc1ccc(-c2nn3ncccc3c2-c2ccnc(Nc3ccccc3)n2)cc1`, the inhibition in assay [1] was 0.13%; in assay [2] it was 0.62%; in [3], 0.64%; in assay [4], 1.15%; in [5], 1.22%; in assay [6] it was -0.89%. For the same compound, the inhibition in assay [7] is 2.85%; in [8] it was 1.72%; in assay [9] it was 3.88%; in assay [10] it was -1.87%.

Take `Cc1ccc(O)cc1Nc1ccnc2cc(-c3ccccn3)ccc12`: the inhibition was determined as 1.31% in assay [1]; 1.02% in assay [2]; 2.69% in assay [3]; 2.45% in assay [4]; 1.16% in [5]; 2.32% in [6]. Further, the inhibition in [7] was 1.43%; in assay [8], -3.7%; in assay [9], 4%; in [10], -2.85%.

Take `NC(=O)c1sc(-n2cnc3ccc(C(F)(F)F)cc32)cc1OCc1ccccc1Br`: the inhibition in assay [1] was 0.43%; in assay [2] it was 0.68%; in [3], 2.44%; in [4], 2.18%; in assay [5] it was 0.75%; in assay [6] it was 1.39%. In addition, the inhibition in assay [7] is 5.91%; in assay [8], 9.67%; in [9] it was 4.43%; in assay [10], 14.5%.

Consider `COc1cc(N2CCN(C(C)C)CC2)ccc1Nc1nc(Nc2ccc(F)cc2C(N)=O)c2cc[nH]c2n1`, for which the inhibition came out at 0.91% in assay [1]; 2.86% in assay [2]; 1.62% in assay [3]; 3.68% in [4]; 1.62% in assay [5]; 4.8% in [6]. Also, the inhibition in assay [7] turned out to be 3.9%; in assay [8] it was 14.3%; in assay [9], 5.3%; in assay [10], 10.1%.

Take `Nc1nc(-c2ccc(F)cc2)c(-c2ccc3ncccc3n2)s1`: the inhibition was 0.67% in [1]; 1.34% in assay [2]; 2.24% in assay [3]; 2.19% in [4]; 5.53% in [5]; 1.9% in assay [6]. The inhibition in assay [7] is 5.89%; in assay [8], 5.57%; in assay [9], 6.78%; in assay [10], 7.94%.

On to `NS(=O)(=O)c1ccc(Nc2ncc(-c3ccccc3)o2)cc1`, for which the inhibition in [1] was determined as 0.78%; in assay [2] it was 0.93%; in assay [3] it was 2.08%; in assay [4] it was 1.95%; in assay [5], 0.97%; in assay [6] it was 1.49%. Further, the inhibition in assay [7] was 4.73%; in [8], 3.06%; in assay [9], 2.42%; in assay [10], 2.99%.
